In PubChem BioAssay AID488857 (Sanford-Burnham Center for Chemical Genomics, 2010) one finds inhibition data, which are given here for 68 compounds.

Out of some 1,400 compounds screened, about 560 (40%) were called active. The set was probably picked from earlier hits. Some of the results follow. Unmarked numbers belong to inactive results.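 How the source made its calls: active means mean inhibition over duplicate tests at 10 µM above 50%; inactive means the rest.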

The nature of this test: ASC/caspase-1 reporter retest in S. cerevisiae at one dose, specificity check for NALP1 project (AID 488857). Particulars: S. cerevisiae ASC/Caspase-1, beta-galactosidase luminescence, 24 h; at 10 µM; hits give high values.
As to `CC(OC(=O)CC(NC(=O)c1ccccc1Cl)c1ccccc1)C(=O)Nc1cccc(Cl)c1Cl` (stereo not drawn), the inhibition is 34.5%.

As for `O=[N+]([O-])c1ccc(N2CCCCC2)cc1`, the inhibition was 39.5%.

Take `CCCc1ccc(-c2c(C)sc(N)c2C#N)cc1`: the inhibition was 51.2% (active). For `O=C(/C=C/Sc1ccccc1)c1ccc(Cl)cc1`, the inhibition is 44.6%. Regarding `O=C(c1nnsc1S(=O)c1ccc(Cl)cc1)N1CCOCC1` (stereo not drawn), the inhibition was 71.7% (active). With `O=C(O)C1(c2ccccc2)CCN(S(=O)(=O)c2ccc(Br)cc2)CC1` the figure was 29.4%; with `COC(=O)c1cccc(NC(=O)/C=C/c2ccc3c(c2)OCO3)c1`, 77.6% (active). The result for `Cc1cc(C)cc(NS(=O)(=O)c2ccc(NC(=O)C3CCCCC3C(=O)O)cc2)c1` (stereo not drawn) reads 26.8%; that for `CCCCC(=O)Nc1ccc(C(=O)NNC(=S)NC(=O)c2ccco2)cc1`, 30.9%. With `Cc1ccc(C(=O)/C=C/c2cn(CC(O)CN3CCOCC3)c3ccccc23)cc1` (stereo not drawn) the figure was 52.7% (active); with `O=[N+]([O-])/C=C/c1ccc2c(ccn2Cc2ccccc2)c1`, 98.8% (active). On to `CCCCCCCCCCCCCCCC[n+]1ccc(/C=N/O)cc1`, for which the inhibition was 85.1% (active). With `C/C(=N\N1CCN(c2ccc(Cl)cc2)CC1)c1ccco1` the figure was 36.9%; with `CC(C)CC(=O)N1CCN(S(=O)(=O)c2ccccc2)CC1`, 35.2%; with `C=CCCCCc1nc2ccccc2c(=O)n1N`, 36.1%. The result for `CCOC(=O)N1CCN(CC(O)COc2ccccc2C(C)(C)C)CC1` (stereo not drawn) reads 44.2%; that for `c1ccc(-c2nc3cc4ccccc4cc3[nH]2)nc1`, 84.5% (active). `CCc1ccc(S(=O)(=O)/N=C2/C=C(Sc3ncn[nH]3)C(=O)c3ccccc32)cc1`: the inhibition was 96% (active).

For `COC(=O)c1cc(=O)n(-c2c(Cl)cc(C(F)(F)F)cc2Cl)[nH]1`, the inhibition was 34.8%. With `O=C(NNC(=O)c1ccc(-c2ccccc2)cc1)Nc1ccc(F)cc1F` the figure was 42.6%; with `COC(=O)/C=C/C(=O)N1CCN(c2cccc(Cl)c2)CC1`, 62.8% (active). Turning to `O=[N+]([O-])c1ccc(/C=N/NS(=O)(=O)c2ccc(Cl)cc2)o1`, the inhibition was 23.6%. With `CCN1/C(=C/C=C/C=C/c2sc3ccccc3[n+]2CC)Sc2ccccc21` the figure was 41%. With `Brc1ccc2c(c1)OCCOCCOc1cc(Br)ccc1OCCOCCOCCO2` the figure was 64.6% (active); with `Cc1ccc(NC(=O)Cn2cccc2)c(C)c1`, 28.5%. Take `COC(=O)C1=C(C)NC(C)=C(C(=O)OC)C1c1ccc(OC(=O)c2oc3ccccc3c2C)c(OC)c1`: the inhibition is 25.6%. With `O=C(CN1CCN(c2cccc(Cl)c2)CC1)Nc1ccc(S(=O)(=O)N2CCOCC2)cc1` the figure was 33.4%; with `CC(C)N(C)CCOC(=O)c1ccccc1Br`, 28.4%.

Take `CCN(C(=O)[C@@H]1CCCN1C(=O)c1cccs1)c1nc2cc(Cl)ccc2s1`: the inhibition was 62.6% (active). On to `CCCCCCCCCCCCCCCCn1cc[n+](C)c1`, for which the inhibition was 89.7% (active). The result for `CN(C)C(=N)c1n[nH]nc1SCc1ccccc1` reads 27.9%; that for `NC(=O)/C=C\C(=O)Nc1cccc(C(F)(F)F)c1`, 72.8% (active).

Regarding `C=CCc1cc(Cl)ccc1OCCOCCNCCOC`, the inhibition was 50.9% (active). Take `O=C(NC(=S)Nc1cccnc1)c1cc2ccccc2o1`: the inhibition was 69.7% (active). Regarding `CCN(CC)S(=O)(=O)c1ccc(NS(=O)(=O)c2cccs2)cc1`, the inhibition was 29.6%. `O=C1CC(Sc2nnnn2-c2ccccc2)C(=O)N1c1cccc(Cl)c1` (stereo not drawn): the inhibition was 47.4%. With `O=C(COC(=O)CCSc1ccccc1)NCc1ccccc1Cl`, the inhibition was 29.2%. The result for `COC(=O)N/N=C/c1ccc(-c2cccc(Cl)c2)o1` reads 80.9% (active); that for `O=C(Nc1cccc(O)c1)c1cc(-c2ccco2)on1`, 79.8% (active). The result for `O=C(N/N=C/c1cc2c3c(c1O)CCCN3CCC2)c1ccccc1O` reads 34.8%; that for `Cc1ccc(S(=O)(=O)N(C(=O)c2ccncc2)c2ccc(OC(=O)c3ccncc3)c3ccccc23)cc1`, 26.1%; that for `NNC(=S)NCc1cccnc1`, 37.2%.

As to `CCN(c1cccc(C)c1)S(=O)(=O)c1cccc(C(=O)O)c1`, the inhibition was 32.3%. The result for `Nc1c(Cl)ncnc1N/N=C/c1ccccn1` reads 85.2% (active); that for `Cc1ccc(C)c(NC(=O)CSc2nnc(-c3ccccc3)o2)c1`, 45.4%. The result for `CCOc1cc(-c2c(C)c(C)nc(N)c2C#N)ccc1O` reads 49.5%; that for `COc1cc(CNC2CCCCCCC2)cc(Br)c1OCC#N`, 32.9%; that for `CCN1/C(=C/c2ccc3ccc(C)cc3[n+]2CC)Sc2ccccc21`, 84.9% (active). The result for `Clc1ccc2c(N/N=C/c3cccc(Br)c3)ccnc2c1` reads 57% (active).

Take `COc1ccc(/C=N/N2CCOCC2)cc1COc1ccc(Cl)cc1`: the inhibition was 61% (active). In the case of `O=C1N/C(=N\N=C\c2cccnc2)SC1Cc1ccc(SC(F)F)cc1` (stereo not drawn), the inhibition was 29.8%. For `O=C(COc1ccc(CO)cc1Cl)Nc1ccc(F)cc1`, the inhibition is 38.2%. As to `COc1ccc(N2C(=O)C(Cl)=C(Nc3c(C)n(C)n(-c4ccccc4)c3=O)C2=O)cc1`, the inhibition was 29.6%.

On to `CCOC(=O)c1ccc(NC(=O)CSc2nnc(CNc3ccc(C)cc3)n2C)cc1`, for which the inhibition was 31.4%.

For `O=C(CSCc1cccc(Cl)c1)Nc1ccccc1-c1ccccc1`, the inhibition was 62.6% (active). The result for `CCOC(=O)c1c(C)[nH]c2c1-c1ccccc1C(=O)C2=O` reads 26.6%; that for `Cc1ccc(-c2csc3ncnc(Oc4cccc5ccc(C)nc45)c23)cc1`, 63% (active).

Regarding `Cc1ccc(Nc2cc(C)nc(NCc3ccccc3)n2)cc1`, the inhibition is 61.2% (active).

On to `CCc1ccc(OCCNC(=O)OCc2ccccc2)cc1`, for which the inhibition is 57.6% (active). As to `CCN(CC)c1ccc(NC(=O)Cn2cc3c(n2)CCC(C)C3)c(C)c1` (stereo not drawn), the inhibition is 51.1% (active). The result for `CCc1ccc(CC(=S)N2CCOCC2)cc1` reads 51.4% (active). Turning to `COC(=O)c1c(NC(NC(=O)C(C)C)C(Cl)(Cl)Cl)sc2c1CCC2` (stereo not drawn), the inhibition was 33.2%.

Turning to `CC(=O)Nc1ccc(C(=O)CSc2nnc(Cc3ccccc3)o2)cc1`, the inhibition was 24.2%. With `CN1CCc2cccc3c2[C@H]1Cc1ccc(O)c(O)c1-3` the figure was 50.5% (active); with `COc1ccc(-c2csc3ncnc(Oc4cccc5ccc(C)nc45)c23)cc1`, 71.4% (active); with `COc1cc(Br)cc(C=Nc2cccc(C(F)(F)F)c2)c1O`, 30%.

`CCOC(=O)c1c(/N=C/c2cc(OC)cc([N+](=O)[O-])c2O)sc(C)c1C`: the inhibition is 65.7% (active).

On to `CC1CCN(c2ccccc2NC(=O)c2ccc(N3CCOCC3)c([N+](=O)[O-])c2)CC1`, for which the inhibition is 27.4%.

As usually defined, the inhibition is the change of the read-out against control, counted positive when it falls.
